Inconclusive results are not listed. Activity calls are given as the source filed them. Unless noted, calls follow the shape of the dose curve; as a rule, active = well fitted curve in the direction sought with a large enough effect; inconclusive = small, poorly fitted or top-dose-only effect, or another doubt; inactive = no such curve, though single readings can be large; an effect the other way counts as inactive or inconclusive.

Here are results for one molecule from PubChem BioAssay (NCATS).

Assay [1] is described as follows: AP1 Signaling Pathway (AID 357; active = well fitted curve in either direction with a large enough effect, not every such curve was filed as active; also: % is scaled to controls: 0 for no effect and ±100 for the full control effect). Particulars: ME-180 AP-1-bla reporter, EGF-induced, beta-lactamase ratio, 5 h; at 38 µM (top of the series). In a few lines:
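AP-1-bla ME-180 cells with beta-lactamase reporter under AP-1 response element, stimulated with EC50 EGF; compounds titrated, 5 hours at 37 degrees Celsius. CCF4 read at 460/530 nm ratio; positive and negative modulators judged by AC50.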

Assay [2] addresses Cytochrome P450 1A2 (Homo sapiens) (UniProt P05177). In words: p450-cyp1a2 (AID 410; calls by dose curve; also: potency is read from the fitted curve at half-maximal effect). In a few lines:
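Human CYP1A2 (20nM) demethylated Luciferin-ME at its Km (100uM) in 100mM KPO4. After 10 min compound preincubation, NADPH regeneration ran the reaction 60 min at room temperature. Luciferin was read by luminescence, normalized to 57 uM furafylline.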

The nature of assay [3]: NFAT Signaling Pathway (AID 444; active = well fitted curve in either direction with a large enough effect, not every such curve was filed as active;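 also: carbachol stimulus at about its EC50 of 1 µM final; % is scaled to controls: 0 for no effect and ±100 for the full control effect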). Particulars: Jurkat NFAT-bla M1, carbachol, beta-lactamase ratio, 5 h; at 38 µM (top of the series). In a few lines:
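Jurkat cells carrying an NFAT-driven β-lactamase reporter and co-transfected muscarinic M1 receptor were treated with compound plus carbachol (1 uM final, an EC50 level) for 5 h at 37 °C. CCF4 loading followed for 1 h at RT; 460/530 nm ratio gave %activity.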

The nature of assay [4]: Stat Signaling Pathway (AID 446; active = well fitted curve in either direction with a large enough effect, not every such curve was filed as active;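 also: ME-180 cervical cancer cells given 40 pM IL-6 alongside compound; SIE-controlled beta-lactamase reporter measured as 460/530 nm FRET emission ratio; % is scaled to controls: 0 for no effect and ±100 for the full control effect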). Particulars: ME-180 SIE beta-lactamase reporter, IL-6 stimulated, 5 h; at 38 µM (top of the series). In a few lines:
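Reporter line: ME-180 cervical carcinoma, SIE-beta-lactamase. Treatment: compound with 40 pM IL-6, 5 hrs, 37 C, in low-serum OPTI-MEM with 10 mM HEPES pH 7.3. Detection: 460/530 nm fluorescence.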

In assay [5] the target is Glucocorticoid receptor (Homo sapiens) (UniProt P04150). In words: GR-GFP Redistribution (AID 450;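 active = compounds whose dose series gives a full or clear partial fitted curve of increased nuclear translocation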; also: potency is read from the fitted curve at half-maximal effect). Particulars: U2OS GR-GFP nuclear translocation, laser cytometry, 2 h.
Glucocorticoid receptor (Homo sapiens), sequence (P04150 whole entry, looked up, the tested form may be a part): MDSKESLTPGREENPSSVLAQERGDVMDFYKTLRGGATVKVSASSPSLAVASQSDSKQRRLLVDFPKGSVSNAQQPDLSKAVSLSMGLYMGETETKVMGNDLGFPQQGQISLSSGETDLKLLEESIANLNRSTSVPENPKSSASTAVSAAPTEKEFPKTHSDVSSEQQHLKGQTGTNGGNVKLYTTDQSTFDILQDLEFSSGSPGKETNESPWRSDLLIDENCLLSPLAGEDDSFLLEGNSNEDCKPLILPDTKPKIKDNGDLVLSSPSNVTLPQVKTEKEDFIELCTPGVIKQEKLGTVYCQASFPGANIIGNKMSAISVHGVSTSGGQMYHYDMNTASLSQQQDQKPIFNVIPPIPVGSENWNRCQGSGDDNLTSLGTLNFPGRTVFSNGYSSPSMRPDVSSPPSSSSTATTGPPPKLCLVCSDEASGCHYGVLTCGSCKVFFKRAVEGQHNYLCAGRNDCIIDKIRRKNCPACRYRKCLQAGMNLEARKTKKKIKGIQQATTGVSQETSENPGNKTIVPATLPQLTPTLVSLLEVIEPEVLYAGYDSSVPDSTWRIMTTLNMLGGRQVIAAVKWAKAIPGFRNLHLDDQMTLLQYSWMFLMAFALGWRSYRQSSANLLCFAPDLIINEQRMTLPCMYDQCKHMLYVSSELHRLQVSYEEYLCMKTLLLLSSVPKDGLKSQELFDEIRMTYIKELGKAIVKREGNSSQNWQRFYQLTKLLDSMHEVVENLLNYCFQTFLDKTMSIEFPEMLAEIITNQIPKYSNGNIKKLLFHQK
For assay [6] the target is unchanged. Kind of assay: GR-EFC Redistribution (AID 451; calls by dose curve; also: potency is read from the fitted curve at half-maximal effect). The conditions noted are these: CHO-K1 GR-EFC translocation, beta-gal luminescence, 2 h. In a few lines: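 CHO-K1 cells stably expressing nuclear-localized β-gal enzyme acceptor and GR fused C-terminally to the enzyme donor fragment; ligand-driven nuclear translocation restores β-gal by complementation. Compounds titrated up to 46 uM final, 2 h at 37 °C; luminescence read.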

The target of assay [7] is Mitogen-activated protein kinase 10 (Mus musculus) (UniProt Q61831). Kind of assay: JNK3 AlphaScreen Assay (AID 530; active = well fitted curve in either direction with a large enough effect, not every such curve was filed as active;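 also: kinase came from lysate of stimulated human HepG2 cells; signal reports phosphorylation of biotinylated GST-cJun 1-79 at Ser73 with 10 µM ATP; % is scaled to controls: 0 for no effect and ±100 for the full control effect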). In a few lines: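 JNK3 came from HepG2 lysates pre-activated with IL-1beta and TNF-alpha and phosphorylated biotinylated GST-cJun (1-79) at 10 uM ATP, pH 7.6, room temperature. Compounds were titrated. AlphaScreen signal used anti-phospho-cJun (Ser73) antibody.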

For assay [8], the target named is 3',5'-cyclic-AMP phosphodiesterase 4B (Homo sapiens) (UniProt Q07343). In words: qHTS Assay for Inhibitors of PDE-IV (AID 607; active = well fitted activation curve with a large enough effect in the main read-out, with a control signal flat, not every such curve was filed as active; also: % of control where 0% means no effect). In a few lines: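 Cell-based read-out of cAMP via a modified cyclic nucleotide-gated channel and membrane potential dye (535/590 nm) in HEK293 cells expressing PDE4 endogenously. Compounds tested up to 22.9 uM final; 100 uM RO 20-1724 reference.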
3',5'-cyclic-AMP phosphodiesterase 4B (Homo sapiens), sequence (Q07343 whole entry, looked up): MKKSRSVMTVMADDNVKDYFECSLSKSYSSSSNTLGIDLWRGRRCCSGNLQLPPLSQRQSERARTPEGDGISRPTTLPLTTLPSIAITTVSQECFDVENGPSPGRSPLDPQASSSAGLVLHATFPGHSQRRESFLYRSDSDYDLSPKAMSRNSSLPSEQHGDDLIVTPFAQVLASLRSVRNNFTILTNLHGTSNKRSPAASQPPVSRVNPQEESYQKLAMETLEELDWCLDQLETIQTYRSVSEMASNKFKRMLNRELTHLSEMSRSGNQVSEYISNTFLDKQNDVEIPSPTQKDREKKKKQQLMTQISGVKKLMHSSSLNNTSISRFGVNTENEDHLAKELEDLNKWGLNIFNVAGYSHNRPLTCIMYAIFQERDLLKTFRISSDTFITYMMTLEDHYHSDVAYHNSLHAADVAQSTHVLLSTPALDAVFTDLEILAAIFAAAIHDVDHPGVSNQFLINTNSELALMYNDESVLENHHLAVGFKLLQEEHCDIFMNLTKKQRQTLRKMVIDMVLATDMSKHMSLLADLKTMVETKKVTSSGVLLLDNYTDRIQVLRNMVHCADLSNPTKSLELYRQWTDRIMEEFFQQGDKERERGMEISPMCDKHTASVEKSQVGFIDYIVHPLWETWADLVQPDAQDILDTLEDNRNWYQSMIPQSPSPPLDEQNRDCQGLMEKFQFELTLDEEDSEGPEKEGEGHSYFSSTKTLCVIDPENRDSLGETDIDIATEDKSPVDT

For assay [9], the target named is Guanine nucleotide-binding protein G(i) subunit alpha-1 (Homo sapiens) (UniProt P63096). Kind of assay: qHTS Assay for Inhibitors of RGS12 GoLoco Motif Activity (Green Fluorophore) (AID 879).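 Also: 0% = labeled peptide with Gαi1 and full inhibition = labeled peptide alone without protein; negative values mean loss of peptide binding seen as reduced polarization.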 In a few lines:
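Fluorescence polarization assay: 50 nM Gαi1 with 10 nM FITC-labeled RGS12 GoLoco peptide in 10 mM Tris pH 7.5, 150 mM NaCl, 0.1 mM GDP, 0.05% NP40, 10 min at room temperature with compound.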
For orientation: In qHTS, concentration-response curves come from the screen itself.

Assay [10] has as its target Cytochrome P450 3A4 (Homo sapiens) (UniProt P08684). Kind of assay: qHTS Assay for Activators of Cytochrome P450 3A4 (AID 885). Also: nearly all actives have a fitted effect of over 65% in size. In a few lines:
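Signal was normalized against complete inhibition by 57 uM ketoconazole. The reaction used 20nM CYP3A4 with 25uM Luciferin-PPXE, 10-min compound preincubation and a 60-min NADPH-supported step at RT.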

Assay [11] concerns the target Muscarinic acetylcholine receptor M1 (Rattus norvegicus) (UniProt P08482). In words: qHTS Assay for Antagonists of Acetylcholine Muscarinic M1 Receptor: Kinetic Measurement of Intracellular Calcium Response (AID 943).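 Also: Fluo-4 calcium signal as peak divided by basal fluorescence over 4 min; nearly all actives have a fitted effect of over 75% in size.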 In a few lines:
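CHO cells stably expressing rat M1 were loaded with no-wash Fluo-4 dye for 1 h at 37C, pre-incubated 10 min with compound, then challenged with EC80 carbachol (100 nM final); kinetic calcium read 4 min, peak/basal ratio.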

Assay [12] has the same target. In words: qHTS Assay for Antagonists of Acetylcholine Muscarinic M1 Receptor: Measurement of IP-One Response (AID 944). Also: nearly all actives have a fitted effect of over 75% in size. In a few lines:
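CHO cells expressing rat M1 receptor, recovered overnight, were pre-incubated 10 min with compound, then stimulated 30 min with carbachol at EC80 (200 nM) in LiCl-containing buffer, pH 7.4. IP1 accumulation was read by HTRF (620/665 nm).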

Assay [13] has as its target Pyruvate kinase (Leishmania mexicana) (UniProt Q27686). In words: qHTS Validation Assay for Inhibitors of Leishmania Mexicana Pyruvate Kinase (AID 945).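 Also: 0% = DMSO only neutral control wells.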 In a few lines: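 Read-out: luminescence from PKLight stop/detection reagent, data normalized to DMSO. Reaction: 0.2 nM E451W LmPYK, 0.5 mM PEP, 0.1 mM ADP, pH 7.2, 1 h room temperature.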
Assay [14] addresses Pyruvate kinase PKM (Homo sapiens) (UniProt P14618). In words: qHTS Assay for Activators of Human Muscle Pyruvate Kinase (AID 954; active = well fitted curve in the direction sought with a large enough effect, not every such curve was filed as active;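 also: 0% = uninhibited enzyme and -100% = no enzyme or full thiadiazolimine inhibition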). In a few lines:
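Human PKM2 activity is measured as ATP generation, detected by luciferase-coupled luminescence. The enzyme (0.1 nM) acts on 0.5 mM PEP and 0.1 mM ADP for 1 h at ambient temperature; data are normalized to uninhibited and full-inhibition wells.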

Assay [15] deals with Alpha-galactosidase A (Homo sapiens) (UniProt P06280). In words: Counterscreen for Glucocerebrosidase Inhibitors: qHTS Assay for Human alpha-Galactosidase at pH 4.5 (AID 992). Also: 0% is about no effect. In a few lines:
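Quantitative HTS: compounds tested from 0.7 nM up to 77 uM against 2 nM enzyme with 80 uM 4-MU alpha-D-galactopyranoside. The 20 min room-temperature reaction is stopped with 1M NaOH/1M glycine, pH 10.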

Assay [16] has as its target alpha-glucosidase (Oryza sativa, rice) (UniProt Q653V4). Kind of assay: Counterscreen for Glucocerebrosidase Inhibitors: qHTS Assay for Rice alpha-Glucosidase at pH 5.0 (AID 997).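 Also: 0% = full activity with enzyme and -100% = basal without enzyme.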 In a few lines: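 Rice alpha-glucosidase (4 nM final) with 400 uM 4-methylumbelliferyl-alpha-D-glucopyranoside in citrate buffer pH 5.0, 20 min at room temperature, stopped at pH 10; fluorescence 365/440 nm, compounds 0.7 nM–77 uM, AC50 from Hill fits.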
(A counterscreen serves to expose hits that act by an unwanted route or on another target.)

A short description of assay [17]: Validation of Assay for Modulators of Lamin A Splicing (AID 1459; active = well fitted curve in the direction sought with a large enough effect in the signal ratio; the % refers to the signal ratio;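 also: cells exposed to compound for two days before reading; 0% is about no effect; ratio rise marks activators and ratio drop marks inhibitors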). In a few lines: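 HeLa S3 lamin A-EGFP/DsRed2 stable clone, 600 cells/well, Opti-MEM 2% FBS; compounds by pin tool; 48 hrs, 37 °C/5% CO2; Acumen 488 nm scan, objects 10-100 um; GFP/RFP intensity ratio.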
Assay [18] is described as follows: qHTS Assay for Lipid Storage Modulators (AID 1519; calls by dose curve). Particulars: Drosophila S3 cells, BODIPY lipid droplet/cell ratio, laser cytometry, cells loaded with oleic acid. In a few lines: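 Cells seeded at 5,000 per well were treated with compounds over a concentration series and loaded with oleic acid (400 uM, as added). Lipid droplet fluorescence (488 nm excitation, 500-530 nm channel) was read by laser-scanning cytometry and normalized to 20 uM Triacsin C.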

Muscarinic acetylcholine receptor M1 (Rattus norvegicus), sequence (P08482 whole entry, looked up): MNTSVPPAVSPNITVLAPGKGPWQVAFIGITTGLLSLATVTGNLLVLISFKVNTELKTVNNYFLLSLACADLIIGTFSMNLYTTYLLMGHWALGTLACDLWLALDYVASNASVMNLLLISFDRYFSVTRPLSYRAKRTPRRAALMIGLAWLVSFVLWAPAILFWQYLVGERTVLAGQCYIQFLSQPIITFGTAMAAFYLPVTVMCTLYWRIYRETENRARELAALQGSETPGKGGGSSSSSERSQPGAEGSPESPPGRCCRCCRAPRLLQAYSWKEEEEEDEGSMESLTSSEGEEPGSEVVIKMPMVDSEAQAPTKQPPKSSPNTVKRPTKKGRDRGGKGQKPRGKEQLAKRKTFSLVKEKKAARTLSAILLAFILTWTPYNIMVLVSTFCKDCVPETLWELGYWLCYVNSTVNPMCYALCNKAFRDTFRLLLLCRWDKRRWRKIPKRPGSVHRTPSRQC
Alpha-galactosidase A (Homo sapiens), sequence (P06280 whole entry, looked up): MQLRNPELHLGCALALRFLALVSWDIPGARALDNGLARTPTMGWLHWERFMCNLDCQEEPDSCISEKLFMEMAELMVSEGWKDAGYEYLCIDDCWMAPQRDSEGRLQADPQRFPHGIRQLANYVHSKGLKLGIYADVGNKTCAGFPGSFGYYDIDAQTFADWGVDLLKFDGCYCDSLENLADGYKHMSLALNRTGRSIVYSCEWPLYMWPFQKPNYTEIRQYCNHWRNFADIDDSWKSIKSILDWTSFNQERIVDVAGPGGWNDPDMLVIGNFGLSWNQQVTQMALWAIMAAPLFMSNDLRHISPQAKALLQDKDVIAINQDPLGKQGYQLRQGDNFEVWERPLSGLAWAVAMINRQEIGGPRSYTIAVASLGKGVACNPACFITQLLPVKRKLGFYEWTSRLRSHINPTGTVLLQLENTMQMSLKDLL
Pyruvate kinase PKM (Homo sapiens), sequence (P14618 whole entry, looked up): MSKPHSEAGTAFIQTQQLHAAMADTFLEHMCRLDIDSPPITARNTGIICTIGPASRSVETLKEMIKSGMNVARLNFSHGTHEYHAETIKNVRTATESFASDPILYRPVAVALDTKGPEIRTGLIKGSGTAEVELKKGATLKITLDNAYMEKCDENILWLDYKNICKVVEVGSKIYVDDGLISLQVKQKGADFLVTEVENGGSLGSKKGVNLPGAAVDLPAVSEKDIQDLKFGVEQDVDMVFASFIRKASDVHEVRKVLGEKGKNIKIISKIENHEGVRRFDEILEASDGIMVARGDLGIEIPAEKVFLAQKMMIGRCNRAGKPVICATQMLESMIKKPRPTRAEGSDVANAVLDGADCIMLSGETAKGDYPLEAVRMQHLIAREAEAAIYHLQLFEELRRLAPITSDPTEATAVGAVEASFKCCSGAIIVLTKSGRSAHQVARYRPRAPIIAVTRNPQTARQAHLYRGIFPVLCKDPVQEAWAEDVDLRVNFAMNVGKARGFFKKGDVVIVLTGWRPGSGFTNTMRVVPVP
Pyruvate kinase (Leishmania mexicana), sequence (Q27686 2-499 E452W): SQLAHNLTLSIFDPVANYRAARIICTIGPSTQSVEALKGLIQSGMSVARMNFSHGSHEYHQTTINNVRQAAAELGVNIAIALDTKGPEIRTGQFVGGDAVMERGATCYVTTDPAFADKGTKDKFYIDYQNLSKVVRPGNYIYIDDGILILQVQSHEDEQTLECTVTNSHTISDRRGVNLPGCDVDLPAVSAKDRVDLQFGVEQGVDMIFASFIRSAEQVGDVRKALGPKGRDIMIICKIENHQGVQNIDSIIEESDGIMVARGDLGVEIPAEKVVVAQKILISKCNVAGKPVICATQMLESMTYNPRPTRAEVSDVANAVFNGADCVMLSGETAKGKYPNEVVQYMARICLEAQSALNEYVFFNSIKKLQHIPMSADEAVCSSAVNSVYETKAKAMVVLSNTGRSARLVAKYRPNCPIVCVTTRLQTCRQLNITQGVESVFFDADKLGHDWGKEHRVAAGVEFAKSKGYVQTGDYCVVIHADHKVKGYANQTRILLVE
Cytochrome P450 1A2 (Homo sapiens), sequence (P05177 whole entry, looked up): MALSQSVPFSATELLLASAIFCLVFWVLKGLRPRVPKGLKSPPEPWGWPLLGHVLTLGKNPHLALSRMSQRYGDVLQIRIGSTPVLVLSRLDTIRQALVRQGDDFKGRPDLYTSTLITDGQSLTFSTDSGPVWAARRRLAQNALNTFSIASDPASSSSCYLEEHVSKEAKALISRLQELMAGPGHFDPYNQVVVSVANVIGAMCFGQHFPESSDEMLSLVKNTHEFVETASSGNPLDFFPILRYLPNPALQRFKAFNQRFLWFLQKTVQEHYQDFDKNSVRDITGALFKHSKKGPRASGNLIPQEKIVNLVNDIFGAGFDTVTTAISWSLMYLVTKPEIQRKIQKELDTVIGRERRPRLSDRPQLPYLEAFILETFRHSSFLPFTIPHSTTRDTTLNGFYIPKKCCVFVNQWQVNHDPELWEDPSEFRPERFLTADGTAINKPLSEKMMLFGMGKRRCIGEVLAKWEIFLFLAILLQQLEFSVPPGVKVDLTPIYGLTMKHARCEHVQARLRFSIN
Guanine nucleotide-binding protein G(i) subunit alpha-1 (Homo sapiens), sequence (P63096 whole entry, looked up): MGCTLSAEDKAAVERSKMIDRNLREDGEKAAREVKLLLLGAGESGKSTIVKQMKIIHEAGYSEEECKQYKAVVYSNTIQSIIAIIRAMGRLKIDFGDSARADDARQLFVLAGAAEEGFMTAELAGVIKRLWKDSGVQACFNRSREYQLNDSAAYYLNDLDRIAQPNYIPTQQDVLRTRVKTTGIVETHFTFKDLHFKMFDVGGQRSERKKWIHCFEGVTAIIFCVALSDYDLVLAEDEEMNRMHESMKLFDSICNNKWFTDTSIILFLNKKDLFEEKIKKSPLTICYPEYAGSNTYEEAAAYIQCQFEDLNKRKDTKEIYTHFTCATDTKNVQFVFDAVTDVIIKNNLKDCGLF
Cytochrome P450 3A4 (Homo sapiens), sequence (P08684 whole entry, looked up): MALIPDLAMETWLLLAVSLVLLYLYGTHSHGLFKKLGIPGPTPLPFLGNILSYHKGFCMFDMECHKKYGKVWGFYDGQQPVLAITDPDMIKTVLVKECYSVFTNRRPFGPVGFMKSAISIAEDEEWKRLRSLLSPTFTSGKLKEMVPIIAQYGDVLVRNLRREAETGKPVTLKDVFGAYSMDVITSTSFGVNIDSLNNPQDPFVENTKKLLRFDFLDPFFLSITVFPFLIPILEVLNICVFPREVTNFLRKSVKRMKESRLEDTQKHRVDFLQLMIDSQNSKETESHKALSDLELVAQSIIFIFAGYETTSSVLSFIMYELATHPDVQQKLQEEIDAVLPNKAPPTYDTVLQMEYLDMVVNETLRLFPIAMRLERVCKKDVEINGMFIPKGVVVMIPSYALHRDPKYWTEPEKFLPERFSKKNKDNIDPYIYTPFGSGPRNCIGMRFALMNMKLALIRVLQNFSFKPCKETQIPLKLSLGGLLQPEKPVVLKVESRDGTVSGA

`Cn1cnc2c(NC3CCCC3)ncnc21`: the activity change, negative = inhibition in assay [1] is -18% (inactive); in assay [3], -0.777% (inactive); in [18] (at 57.5 µM (top of the series)), -0.311% (inactive). The results for the Potency in [2], in [5] and in assay [6] were 12.6 µM (active), > 46 µM (inactive) and > 46 µM (inactive), respectively. For the same molecule, in assay [4], the activity, negative = inhibition was 11.1% (inactive). In addition, the Potency entry in assay [7], in assay [8], in assay [10], in [11], in [12] and in assay [13] was “inactive” in each case. Further, the outcome in [9], in assay [14], in assay [15], in assay [16] and in assay [17] was inactive. For the same molecule, in assay [18] (measured here: cell count channel max response), the max response is -17.7%.
